PubChem BioAssay (EPA / NIEHS)
Inconclusive results are not listed. Active and inactive are the calls of the source. Rule for the calls: active = hit-call score of the fitted dose curve at least 0.9, where 1 is the maximum; inconclusive = response in the unintended direction; inactive = score below 0.9.

Experiments:
[1] = molecular target: rat Thyrotropin Releasing Hormone Receptor (TRH), Trhr (gene 25570) (UniProt Q01717); test: NVS_GPCR_rTRH: NovaScreen (NVS) G Protein-Coupled Receptor Assay for rat Thyrotropin Releasing Hormone Receptor (TRH) (AID 2283329);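 note: hit means lower bound tracer signal versus DMSO baseline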
In short: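 Cell-free radioligand binding on rat forebrain membranes; bound tracer measured by filter-based scintillation counting 4 hours after dosing. Loss of signal versus DMSO baseline indicates displacement; primary screen at 25 uM in duplicate, actives then run in concentration series.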

[2] = molecular target: rat Peripheral-type Benzodiazepine Receptor (PBR), Tspo (gene 24230) (UniProt P16257); test: NVS_MP_rPBR: NovaScreen (NVS) Membrane Protein Assay for rat Peripheral-type Benzodiazepine Receptor (PBR) (AID 2283335)
In short: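 Rat kidney membranes; radioligand binding with displacement, filter-based scintillation counting, 1 h incubation. Primary screen in duplicate at 25 uM, actives followed in concentration series; loss of binding vs DMSO.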

[3] = test system: guinea pig Histamine Receptor (H2), gene 100729734; test: NVS_GPCR_gH2: NovaScreen (NVS) G Protein-Coupled Receptor Assay for guinea pig Histamine Receptor (H2) (AID 2283342)
In short: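 Radioligand displacement on guinea pig striatal membranes, 1 h after dosing, filter-based scintillation counting; loss of signal versus DMSO. Single-point screen at 25 uM in duplicate, then concentration-response up to 50 uM.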

[4] = molecular target: Estrogen receptor (Homo sapiens) (UniProt P03372); test: OT_ER_ERaERa_1440: Odyssey Thera (OT) 24-hour HEK293T Protein-Complementation Assay for Estrogen Receptor-alpha/-alpha Homodimer (AID 2283349);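 note: hits raise fluorescence above DMSO for agonists and antagonists alike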
In short: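 HEK293T cells stably expressing the human ER alpha ligand-binding domain (aa 310-547) as a homodimer PCA were dosed for 24 hours. Fluorescence intensity was read by laser scanning cytometry, and gain of signal was fitted relative to DMSO vehicle.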

[5] = molecular target: Bile acid receptor (Homo sapiens) (UniProt Q96RI1); test: NVS_NR_hFXR_Antagonist: NovaScreen (NVS) Nuclear Receptor Binding Assay for human Farnesoid X Receptor Antagonism (FXR) (AID 2283350)
In short: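 Cell-free TR-FRET ligand-binding read-out on human FXR (NR1H4) in antagonist mode, measured 1 h after dosing. Primary screen in duplicate at 25 uM, actives retested in concentration series; signal loss scored versus DMSO.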

[6] = molecular target: Estrogen receptor (Homo sapiens) (UniProt P03372); test: OT_ER_ERaERa_0480: Odyssey Thera (OT) 8-hour HEK293T Protein-Complementation Assay for Estrogen Receptor-alpha/-alpha Homodimer (AID 2283351);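 note: rise in fluorescence from reassembled reporter fragments on ERα LBD homodimer in nucleus or whole cell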
In short: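 HEK293T, stable ERα LBD (aa 310-547) PCA homodimer; 8 h compound exposure; fluorescence intensity, laser scanning cytometer; positive fitting direction, DMSO baseline.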

[7] = molecular target: Voltage-gated inwardly rectifying potassium channel KCNH2 (Homo sapiens) (UniProt Q12809); test: NVS_IC_hKhERGCh: NovaScreen (NVS) Ion Channel Assay for human Potassium Channel ERG (KhERGCh) (AID 2283333)
In short: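 Cell-free radioligand competition binding on hERG protein extracted from CHO cells, read by filter-based scintillation counting 0.75 h after dosing. Primary screen at 25 uM in duplicate, actives followed in concentration series. Signal loss fitted versus DMSO.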

[8] = NVS_IC_rCaBTZCHL: NovaScreen (NVS) Ion Channel Assay for Calcium Channel, Type L, Benzothiazepine Site (CaBTZCHL) (AID 2283337)
In short: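 Scintillation counting of filter-bound radioligand gave the read-out, with reduced binding versus DMSO scored as activity. Membranes came from rat cortex and were read 1.5 h after compound addition. Chemicals were screened first in duplicate at 25 uM.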

[9] = molecular target: bovine Gamma-Aminobutyric Acid Type A Receptor Agonist (GABAR Agonist), GABRA1 (gene 780973) (UniProt P08219); test: NVS_LGIC_bGABAR_Agonist: NovaScreen (NVS) Ligand-Gated Ion Channel Assay for bovine Gamma-Aminobutyric Acid Type A Receptor Agonist (GABAR Agonist) (AID 2283338)
In short: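 Radioligand binding to bovine cerebellar membranes in agonist format, read by filter-based scintillation counting after 1 h. Primary screen in duplicate at 25 uM, with actives followed in concentration series. Gain of signal versus DMSO.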

[10] = molecular target: rat Glutamate, MK-801 Agonist Site (GluNMDA_MK801), Grin1 (gene 24408) (UniProt P35439); test: NVS_LGIC_rGluNMDA_MK801_Agonist: NovaScreen (NVS) Ligand-Gated Ion Channel Assay for rat Glutamate, MK-801 Agonist Site (GluNMDA_MK801) (AID 2283340)
In short: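 Radioligand binding at MK-801 site in rat forebrain membranes, 1.5 h incubation, filter-based scintillation counting. Initially 25 uM in duplicate; actives then run in concentration-response up to 50 uM, fitted for gain of signal versus DMSO.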

[11] = molecular target: rat Glycine Receptor, Strychnine-sensitive (GlyRStrySens), Glra1 (gene 25674) (UniProt P07727); test: NVS_LGIC_rGlyRStrySens: NovaScreen (NVS) Ligand-Gated Ion Channel Assay for rat Glycine Receptor, Strychnine-sensitive (GlyRStrySens) (AID 2283341)
In short: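 Radioligand displacement on rat spinal cord membranes, 1 hr, filter scintillation read-out. Single-concentration duplicate screen at 25 uM; chemicals meeting threshold (e.g., 30% inhibition) rerun in concentration-response up to 50 uM. Loss of binding fitted versus DMSO.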

[12] = molecular target: Estrogen receptor (Homo sapiens) (UniProt P03372); test: NVS_NR_hER: NovaScreen (NVS) Nuclear Receptor Binding Assay for human Estrogen Receptor (ER) (AID 2283348)
In short: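 Radioligand competitive displacement binding to estrogen receptor from MCF7 extract, cell-free; 18 h after dosing, scintillation read-out. Primary screen in duplicate at 25 uM; actives followed up in concentration series; loss of signal vs DMSO.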

[13] = molecular target: human Peripheral-type Benzodiazepine Receptor (PBR), TSPO (gene 706) (UniProt P30536); test: NVS_MP_hPBR: NovaScreen (NVS) Membrane Protein Assay for human Peripheral-type Benzodiazepine Receptor (PBR) (AID 2283331);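 note: hits reduce radioligand binding relative to DMSO baseline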
In short: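 Radioligand displacement on human colonic cell membranes, 1 h incubation; bound radioactivity by filtration and scintillation counting. Primary screen in duplicate at 25 uM single concentration, actives followed up in concentration series; loss of binding versus DMSO.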

[14] = molecular target: human Constitutive Androstane Receptor (CAR), NR1I3 (gene 9970) (UniProt Q14994); test: NVS_NR_hCAR_Antagonist: NovaScreen (NVS) Nuclear Receptor Binding Assay for human Constitutive Androstane Receptor Antagonism (CAR) (AID 2283344)
In short: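 Cell-free TR-FRET binding read 1 h after dosing, antagonist mode; loss of signal versus DMSO baseline. Primary screen in duplicate at a single 25 uM; actives retested in concentration series.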

[15] = molecular target: bovine Estrogen Receptor (ER), ESR1 (gene 407238) (UniProt P49884); test: NVS_NR_bER: NovaScreen (NVS) Nuclear Receptor Binding Assay for bovine Estrogen Receptor (ER) (AID 2283345);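 note: actives lower the bound radioligand count which means they displace the ER ligand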
In short: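 Cell-free radioligand binding with receptor from bovine uterine membranes, read by scintillation counting 18 h after dosing. Loss of specific binding was scored against DMSO; primary screen at 25 uM in duplicate, actives then run as concentration series.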

[16] = molecular target: chimpanzee Androgen Receptor (AR), AR (gene 747460) (UniProt O97775); test: NVS_NR_cAR: NovaScreen (NVS) Nuclear Receptor Binding Assay for chimpanzee Androgen Receptor (AR) (AID 2283346);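 note: radioligand displacement from AR measured by scintillation counting in a cell-free assay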
In short: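 Radioligand binding to chimpanzee AR expressed in Sf9/Sf21 cells, cell-free, measured 72 h after dosing by lysate-based scintillation counting. Loss of signal vs DMSO; initial duplicate screen at 25 uM, actives retested in concentration series.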

Chain of Estrogen receptor (Homo sapiens) (P03372 whole entry, looked up, the tested form may be a part): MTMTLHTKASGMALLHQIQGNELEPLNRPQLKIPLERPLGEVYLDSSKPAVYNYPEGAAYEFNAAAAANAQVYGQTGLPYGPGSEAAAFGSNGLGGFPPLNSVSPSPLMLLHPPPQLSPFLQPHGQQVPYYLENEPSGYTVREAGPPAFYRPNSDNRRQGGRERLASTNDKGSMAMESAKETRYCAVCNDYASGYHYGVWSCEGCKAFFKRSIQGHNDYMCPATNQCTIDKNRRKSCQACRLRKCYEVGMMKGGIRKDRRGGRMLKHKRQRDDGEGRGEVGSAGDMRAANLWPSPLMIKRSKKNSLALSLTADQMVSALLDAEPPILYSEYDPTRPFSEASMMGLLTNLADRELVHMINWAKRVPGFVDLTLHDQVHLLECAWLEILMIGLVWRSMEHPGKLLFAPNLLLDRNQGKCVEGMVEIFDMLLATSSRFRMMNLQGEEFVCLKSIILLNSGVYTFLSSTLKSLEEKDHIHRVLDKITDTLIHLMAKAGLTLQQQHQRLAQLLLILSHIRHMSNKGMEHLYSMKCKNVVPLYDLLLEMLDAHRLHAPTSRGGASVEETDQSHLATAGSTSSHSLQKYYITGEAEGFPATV
Chain of Voltage-gated inwardly rectifying potassium channel KCNH2 (Homo sapiens) (Q12809 whole entry, looked up): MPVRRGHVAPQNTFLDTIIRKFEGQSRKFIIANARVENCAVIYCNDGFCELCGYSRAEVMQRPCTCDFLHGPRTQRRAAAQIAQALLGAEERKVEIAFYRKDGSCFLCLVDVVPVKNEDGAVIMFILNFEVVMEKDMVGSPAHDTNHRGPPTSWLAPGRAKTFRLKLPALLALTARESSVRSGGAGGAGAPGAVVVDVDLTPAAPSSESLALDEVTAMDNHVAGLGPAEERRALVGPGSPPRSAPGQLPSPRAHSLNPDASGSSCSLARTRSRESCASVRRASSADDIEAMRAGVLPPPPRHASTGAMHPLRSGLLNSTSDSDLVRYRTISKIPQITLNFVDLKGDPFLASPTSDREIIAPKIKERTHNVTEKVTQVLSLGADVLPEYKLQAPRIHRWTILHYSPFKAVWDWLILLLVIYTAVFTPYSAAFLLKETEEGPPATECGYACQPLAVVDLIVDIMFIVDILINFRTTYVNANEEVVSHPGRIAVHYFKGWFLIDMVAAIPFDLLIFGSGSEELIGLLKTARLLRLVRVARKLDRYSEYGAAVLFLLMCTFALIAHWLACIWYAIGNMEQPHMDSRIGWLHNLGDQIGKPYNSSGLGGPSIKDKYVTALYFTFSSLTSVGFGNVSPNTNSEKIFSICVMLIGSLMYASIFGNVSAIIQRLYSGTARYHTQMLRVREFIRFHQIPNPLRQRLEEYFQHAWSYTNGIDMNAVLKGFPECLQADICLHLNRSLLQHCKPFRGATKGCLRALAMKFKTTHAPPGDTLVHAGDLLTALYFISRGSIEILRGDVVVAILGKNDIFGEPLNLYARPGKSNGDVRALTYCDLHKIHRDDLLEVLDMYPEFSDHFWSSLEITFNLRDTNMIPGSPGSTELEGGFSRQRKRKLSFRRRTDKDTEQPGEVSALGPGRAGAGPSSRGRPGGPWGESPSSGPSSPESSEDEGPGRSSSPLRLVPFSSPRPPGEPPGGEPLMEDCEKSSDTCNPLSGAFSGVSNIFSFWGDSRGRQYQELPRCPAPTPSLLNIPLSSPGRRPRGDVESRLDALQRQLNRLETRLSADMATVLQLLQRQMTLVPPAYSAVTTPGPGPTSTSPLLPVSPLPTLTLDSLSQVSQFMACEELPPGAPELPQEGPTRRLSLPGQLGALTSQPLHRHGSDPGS
Chain of bovine Gamma-Aminobutyric Acid Type A Receptor Agonist (GABAR Agonist), GABRA1 (gene 780973) (P08219 whole entry, looked up): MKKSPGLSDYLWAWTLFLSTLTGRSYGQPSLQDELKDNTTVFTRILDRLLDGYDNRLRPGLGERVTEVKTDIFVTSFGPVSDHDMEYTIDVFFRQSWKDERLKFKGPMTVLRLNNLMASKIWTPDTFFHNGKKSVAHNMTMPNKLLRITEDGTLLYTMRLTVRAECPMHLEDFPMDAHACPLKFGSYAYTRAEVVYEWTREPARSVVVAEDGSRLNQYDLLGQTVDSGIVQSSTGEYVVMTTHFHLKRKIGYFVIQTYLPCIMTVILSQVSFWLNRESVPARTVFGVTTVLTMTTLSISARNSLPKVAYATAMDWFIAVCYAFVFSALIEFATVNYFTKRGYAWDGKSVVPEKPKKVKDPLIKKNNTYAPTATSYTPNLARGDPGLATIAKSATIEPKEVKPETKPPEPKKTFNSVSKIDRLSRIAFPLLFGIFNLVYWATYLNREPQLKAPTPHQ
Chain of rat Peripheral-type Benzodiazepine Receptor (PBR), Tspo (gene 24230) (P16257 whole entry, looked up): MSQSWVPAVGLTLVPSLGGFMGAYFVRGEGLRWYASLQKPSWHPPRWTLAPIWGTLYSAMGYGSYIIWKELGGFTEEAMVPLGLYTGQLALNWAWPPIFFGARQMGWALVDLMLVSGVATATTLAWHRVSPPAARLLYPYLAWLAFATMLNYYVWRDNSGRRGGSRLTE
Chain of bovine Estrogen Receptor (ER), ESR1 (gene 407238) (P49884 whole entry, looked up): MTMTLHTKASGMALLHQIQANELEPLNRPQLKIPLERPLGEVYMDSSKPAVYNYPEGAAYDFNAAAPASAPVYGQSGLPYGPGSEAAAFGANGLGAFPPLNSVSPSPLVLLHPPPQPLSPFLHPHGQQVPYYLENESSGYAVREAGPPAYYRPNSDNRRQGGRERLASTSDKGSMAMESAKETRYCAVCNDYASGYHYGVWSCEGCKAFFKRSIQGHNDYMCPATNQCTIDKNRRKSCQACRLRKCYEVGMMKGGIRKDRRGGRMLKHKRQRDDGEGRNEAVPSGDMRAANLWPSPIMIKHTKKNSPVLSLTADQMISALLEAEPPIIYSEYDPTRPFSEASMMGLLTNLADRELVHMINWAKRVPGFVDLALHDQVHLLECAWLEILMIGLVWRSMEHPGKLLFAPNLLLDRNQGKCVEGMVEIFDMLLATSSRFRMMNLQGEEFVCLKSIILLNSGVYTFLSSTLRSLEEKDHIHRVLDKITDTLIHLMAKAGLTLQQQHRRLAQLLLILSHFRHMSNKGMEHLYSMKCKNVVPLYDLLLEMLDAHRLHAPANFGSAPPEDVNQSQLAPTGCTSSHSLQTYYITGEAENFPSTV
Chain of Bile acid receptor (Homo sapiens) (Q96RI1 whole entry, looked up): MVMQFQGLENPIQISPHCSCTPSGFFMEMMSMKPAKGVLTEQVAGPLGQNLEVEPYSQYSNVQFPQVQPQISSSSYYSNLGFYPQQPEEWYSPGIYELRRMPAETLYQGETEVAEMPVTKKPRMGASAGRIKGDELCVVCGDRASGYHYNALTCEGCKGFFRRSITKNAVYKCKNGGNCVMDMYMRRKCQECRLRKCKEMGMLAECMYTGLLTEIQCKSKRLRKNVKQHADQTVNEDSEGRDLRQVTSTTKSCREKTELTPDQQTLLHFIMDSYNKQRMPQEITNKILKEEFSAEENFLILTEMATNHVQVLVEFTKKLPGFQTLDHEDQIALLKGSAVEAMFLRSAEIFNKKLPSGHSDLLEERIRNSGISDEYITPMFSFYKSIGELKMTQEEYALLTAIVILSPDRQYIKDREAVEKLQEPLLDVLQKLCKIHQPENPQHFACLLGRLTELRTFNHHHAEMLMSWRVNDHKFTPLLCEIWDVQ
Chain of rat Glycine Receptor, Strychnine-sensitive (GlyRStrySens), Glra1 (gene 25674) (P07727 whole entry, looked up): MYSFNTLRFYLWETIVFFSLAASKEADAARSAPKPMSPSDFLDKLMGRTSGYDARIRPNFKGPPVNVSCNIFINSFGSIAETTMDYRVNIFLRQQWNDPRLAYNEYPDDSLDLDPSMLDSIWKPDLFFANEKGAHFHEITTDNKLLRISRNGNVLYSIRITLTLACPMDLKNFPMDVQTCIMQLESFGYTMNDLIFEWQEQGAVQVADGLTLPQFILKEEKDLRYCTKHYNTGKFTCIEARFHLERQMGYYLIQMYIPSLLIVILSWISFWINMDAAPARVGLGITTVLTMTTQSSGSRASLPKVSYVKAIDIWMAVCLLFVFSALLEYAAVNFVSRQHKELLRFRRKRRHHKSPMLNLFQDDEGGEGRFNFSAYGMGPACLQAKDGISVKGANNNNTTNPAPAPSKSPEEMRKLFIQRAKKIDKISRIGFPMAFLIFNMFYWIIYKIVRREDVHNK
Chain of human Peripheral-type Benzodiazepine Receptor (PBR), TSPO (gene 706) (P30536 whole entry, looked up): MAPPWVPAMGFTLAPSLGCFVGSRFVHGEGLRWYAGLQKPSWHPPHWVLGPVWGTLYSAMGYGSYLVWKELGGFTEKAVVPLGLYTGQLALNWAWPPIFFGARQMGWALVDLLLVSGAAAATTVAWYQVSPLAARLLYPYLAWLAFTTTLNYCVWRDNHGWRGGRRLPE
Chain of chimpanzee Androgen Receptor (AR), AR (gene 747460) (O97775 whole entry, looked up): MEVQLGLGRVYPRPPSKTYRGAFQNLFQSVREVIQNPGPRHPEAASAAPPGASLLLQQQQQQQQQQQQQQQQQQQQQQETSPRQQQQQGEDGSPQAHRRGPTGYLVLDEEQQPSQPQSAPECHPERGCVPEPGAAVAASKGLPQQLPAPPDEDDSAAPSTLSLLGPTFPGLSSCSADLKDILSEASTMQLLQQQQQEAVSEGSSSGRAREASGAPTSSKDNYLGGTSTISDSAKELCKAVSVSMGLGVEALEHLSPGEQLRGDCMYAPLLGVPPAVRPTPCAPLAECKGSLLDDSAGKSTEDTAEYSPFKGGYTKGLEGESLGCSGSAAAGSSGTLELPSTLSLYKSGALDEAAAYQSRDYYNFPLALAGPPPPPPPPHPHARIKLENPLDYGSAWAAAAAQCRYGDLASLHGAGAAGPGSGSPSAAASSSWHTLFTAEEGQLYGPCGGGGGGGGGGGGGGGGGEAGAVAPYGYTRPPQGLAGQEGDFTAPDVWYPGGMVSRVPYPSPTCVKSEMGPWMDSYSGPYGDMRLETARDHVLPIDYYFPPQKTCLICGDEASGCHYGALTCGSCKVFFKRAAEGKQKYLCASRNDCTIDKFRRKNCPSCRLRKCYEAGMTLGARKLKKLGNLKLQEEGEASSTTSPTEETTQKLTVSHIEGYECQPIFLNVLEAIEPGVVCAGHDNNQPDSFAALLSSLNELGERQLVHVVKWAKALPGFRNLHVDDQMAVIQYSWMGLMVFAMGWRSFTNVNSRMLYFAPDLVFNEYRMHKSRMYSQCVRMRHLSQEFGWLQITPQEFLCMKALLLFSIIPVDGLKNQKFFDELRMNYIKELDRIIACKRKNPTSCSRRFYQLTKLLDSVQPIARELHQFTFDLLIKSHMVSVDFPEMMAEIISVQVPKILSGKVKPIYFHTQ

For `CCCCc1nc2cccnc2n1Cc1ccc(-c2ccccc2-c2nnn[nH]2)cc1`, the outcome [1] was “inactive”, the AC50 [2] was 14.6 µM (active) and the outcome [3] was “inactive”. The outcome [4] was “inactive”, the outcome [5] was “inactive” and the outcome [6] was “inactive”.

For `CN(C)CCCN1c2ccccc2Sc2ccc(Cl)cc21`, the AC50 [7] was 10.4 µM (active), the AC50 [8] was 2.52 µM (active) and the outcome [9] was “inactive”. The AC50 [10] was 25 µM (active), the AC50 [3] was 1.42 µM (active) and the outcome [5] was “inactive”.

In the case of `CSc1ccc(Oc2ccc(S(N)(=O)=O)cc2CN(C)C)cc1C`, the outcome [7] is reported as “inactive”, the AC50 [8] is reported as 10.1 µM (active) and the AC50 [9] is reported as 38.8 µM (active). For the same compound, the outcome [11] was “inactive”, the AC50 [3] was 11.7 µM (active) and the outcome [12] was “inactive”. The outcome [4] was “inactive” and the outcome [6] was “inactive”.

In the case of `O=C(N[C@@H](c1ccccc1)[C@@H]1CCCCN1)c1cccc(C(F)(F)F)c1Cl`, the AC50 [13] is reported as 17.9 µM (active), the AC50 [7] is reported as 32.9 µM (active) and the AC50 [2] is reported as 25 µM (active). The AC50 [8] was 0.967 µM (active), the AC50 [14] was 25 µM (active) and the outcome [4] was “inactive”. For the same compound, the outcome [6] was “inactive”.

In the case of `O=C(O)c1[nH]n(-c2ccc(S(=O)(=O)O)cc2)c(=O)c1N=Nc1ccc(S(=O)(=O)O)cc1`, the outcome [7] is reported as “inactive”, the AC50 [8] is reported as 10.4 µM (active) and the outcome [4] is reported as “inactive”. For the same compound, the outcome [6] was “inactive”.

In the case of `CC1(C)C(=O)NC(=O)N1CO`, the outcome [4] is reported as “inactive” and the outcome [6] is reported as “inactive”.

In the case of `O=C(NS(=O)(=O)/C=C/c1cccs1)c1ccc(F)cc1Br`, the outcome [4] is reported as “inactive” and the outcome [6] is reported as “inactive”.

For `Nc1nc(=S)c2[nH]cnc2[nH]1`, the outcome [12] was “inactive”, the outcome [4] was “inactive” and the outcome [6] was “inactive”.

For `CN(C)CCCN(C)CCCN(C)C`, the outcome [4] was “inactive” and the outcome [6] was “inactive”.

In the case of `O=Cc1ccccc1C=O`, the outcome [15] is reported as “inactive”, the AC50 [16] is reported as 25 µM (active) and the outcome [12] is reported as “inactive”. The outcome [4] was “inactive” and the outcome [6] was “inactive”.

With `Cc1c(C)c2c(c(C)c1O)CCC(C)(COc1ccc(CC3SC(=O)NC3=O)cc1)O2` (stereo not given) the outcome [9] was “inactive”, the outcome [15] was “inactive” and the outcome [12] was “inactive”. For the same compound, the outcome [4] was “inactive” and the outcome [6] was “inactive”.
